Out of some 1,500 compounds screened, about 390 (26%) were called active. How the calls were made is not given here. A selection follows. Measured potencies and affinities stand elsewhere.
What follows are molecules tested against Histone-lysine N-methyltransferase NSD2 (Homo sapiens) (UniProt O96028) (assay: blockers of NSD2 H4 peptide methylation – biochemical, AlphaScreen, cherry-picked samples, dose response (AID 1053173)). Details: 120 min; series mostly up to 10 µM.
Chain of Histone-lysine N-methyltransferase NSD2 (Homo sapiens) (O96028 whole entry, looked up): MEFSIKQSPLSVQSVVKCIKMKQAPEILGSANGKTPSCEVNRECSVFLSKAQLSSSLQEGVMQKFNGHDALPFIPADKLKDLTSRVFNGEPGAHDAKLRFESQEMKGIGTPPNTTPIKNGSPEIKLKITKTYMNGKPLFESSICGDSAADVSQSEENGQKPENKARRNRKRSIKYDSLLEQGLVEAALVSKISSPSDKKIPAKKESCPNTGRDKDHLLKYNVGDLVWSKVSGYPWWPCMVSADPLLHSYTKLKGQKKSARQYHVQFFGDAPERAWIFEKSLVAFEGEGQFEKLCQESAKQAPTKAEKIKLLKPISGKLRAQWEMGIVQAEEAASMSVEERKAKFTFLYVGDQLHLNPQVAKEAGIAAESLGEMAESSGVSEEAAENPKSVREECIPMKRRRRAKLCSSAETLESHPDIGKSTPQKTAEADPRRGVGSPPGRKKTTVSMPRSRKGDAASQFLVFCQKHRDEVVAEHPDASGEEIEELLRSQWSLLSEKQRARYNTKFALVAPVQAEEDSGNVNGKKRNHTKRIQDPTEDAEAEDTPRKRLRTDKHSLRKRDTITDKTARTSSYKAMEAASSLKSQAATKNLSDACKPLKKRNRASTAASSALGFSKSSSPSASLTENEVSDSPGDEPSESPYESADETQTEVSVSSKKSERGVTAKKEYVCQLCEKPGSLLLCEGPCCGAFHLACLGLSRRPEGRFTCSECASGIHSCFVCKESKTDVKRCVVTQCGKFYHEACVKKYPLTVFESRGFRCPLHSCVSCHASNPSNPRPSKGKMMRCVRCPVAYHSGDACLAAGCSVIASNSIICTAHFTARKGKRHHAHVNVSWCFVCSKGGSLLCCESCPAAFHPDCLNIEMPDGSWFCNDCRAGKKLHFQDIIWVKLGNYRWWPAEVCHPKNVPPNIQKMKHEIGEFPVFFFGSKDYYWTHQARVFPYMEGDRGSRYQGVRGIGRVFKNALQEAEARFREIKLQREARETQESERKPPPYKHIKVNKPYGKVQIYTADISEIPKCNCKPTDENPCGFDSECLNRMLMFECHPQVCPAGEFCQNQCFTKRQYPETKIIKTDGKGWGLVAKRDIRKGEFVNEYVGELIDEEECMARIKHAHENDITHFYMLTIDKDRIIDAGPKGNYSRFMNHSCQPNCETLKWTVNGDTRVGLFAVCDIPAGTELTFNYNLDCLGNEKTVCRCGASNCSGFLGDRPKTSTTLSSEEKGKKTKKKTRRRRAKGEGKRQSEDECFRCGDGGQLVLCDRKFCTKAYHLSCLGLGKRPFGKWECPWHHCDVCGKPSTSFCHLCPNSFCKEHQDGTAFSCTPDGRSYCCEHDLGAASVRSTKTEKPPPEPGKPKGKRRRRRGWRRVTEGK

SMILES | outcome
O=C1CN(C(=O)COC(=O)c2ccc([N+](=O)[O-])s2)c2ccccc2N1 | inactive
CCN(CC)S(=O)(=O)c1ccc(N2CCN(C)CC2)c(NC(=O)Nc2ccccc2F)c1 | inactive
Cc1ccc(S(=O)(=O)N2CCN(C(=O)C(F)(F)F)C2c2ccc(N(C)C)cc2)cc1 (configuration not stated) | inactive
Cc1ccccc1CN1CCN(C(=O)c2ccco2)CC1 | inactive
CC1Oc2ccc(C#N)cc2N(Cc2cccc(F)c2)C1=O (configuration not stated) | inactive
C=CCN1CCN(C(c2cccc(OC)c2OC)c2nnnn2CCC(C)C)CC1 (configuration not stated) | inactive
CC(=O)c1ccc(NC(=O)CC2Nc3cccc4cccc(c34)NC2=O)cc1 (configuration not stated) | inactive
COCCCNC(=S)Nc1cccc2ncccc12 | inactive
O=C1CCCC2=C1C(c1ccc(O)c(O)c1)c1c(ccc3ncccc13)N2 (configuration not stated) | inactive
CN(CCc1ccccc1)C1CCCN(S(=O)(=O)N(C)C)C1 (configuration not stated) | inactive
C/C(CC(=O)NCCCN1CCOCC1)=N\NC(=O)COc1ccc(Cl)cc1 | inactive
O=C(COC(=O)c1ccc([N+](=O)[O-])o1)NC1CCS(=O)(=O)C1 (configuration not stated) | inactive
Cc1cccc(NC(=O)c2ccc(NS(=O)(=O)c3cccc4cccnc34)cc2)c1 | inactive
Cc1ccc(CSc2nnc(Nc3ccc(C)cc3)s2)cc1 | inactive
CN(c1ccc(C(=O)O)cc1)S(=O)(=O)c1ccccc1 | inactive
Cc1cc(C)c2c(c1)N[C@H](c1cccs1)[C@@H]1CCO[C@H]21 | inactive
CC(NC(=O)c1cccc(Br)c1)c1ccccc1 (configuration not stated) | inactive
CCN(CC)C(=O)COc1ccc2oc(C)c(C(=O)OC(C)C)c2c1 | inactive
COc1ccc(C)cc1NC(=O)CCNC(=O)Cn1cnc2ccccc2c1=O | inactive
Cc1ccc(Cn2c(SCC(=O)NCC3CCCO3)nc3c2c(=O)n(C)c(=O)n3C)cc1 (configuration not stated) | inactive
C/C(C=Nn1c(-c2ccc(F)cc2)n[nH]c1=S)=C/c1ccco1 | inactive
Cc1ccc(C(=O)NC(=S)NNC(=O)c2ccccc2O)cc1 | inactive
Cc1cc2ccccn2c1C(=O)c1ccc([N+](=O)[O-])o1 | inactive

SMILES | outcome
COc1ccc(S(=O)(=O)NCc2ccc3c(c2)OCO3)cc1OC | inactive
Cn1c(COc2ccc(Cl)cc2)nnc1SCC(=O)NC1CCCCC1 | inactive
Cc1ccc(S(=O)(=O)N2CCCC(N3CCOCC3)C2)cc1Cl (configuration not stated) | inactive
O=C(c1cc(-c2ccc(Cl)cc2)n(-c2ccc(Cl)cc2)n1)N1CCOCC1 | inactive
O=C1CC(C(=O)N2CCc3ccccc32)CN1c1ccccc1 (configuration not stated) | inactive
O=C(OCC(=O)N1CCOCC1)c1ccc(Br)cc1 | inactive
O=C(NCCC(=O)N1CCc2ccccc21)c1ccco1 | inactive
C=CCn1c(SCc2ccc3c(c2)OCO3)nc2scc(-c3ccco3)c2c1=O | inactive
Cc1cccc(OCC(=O)Nc2ncn[nH]2)c1C | inactive
N#Cc1ccc(OCC(=O)NCCCn2ccnc2)cc1 | inactive
COCCCNC(=O)COc1ccc(Cl)c(C)c1 | inactive
Cc1cc(OCCn2nc(C(=O)O)c3ccccc3c2=O)ccc1C(C)C | inactive
COCCNc1nc(-c2ccccc2)nc2ccccc12 | inactive
CC(=O)c1ccc(NC(=S)NCCc2cccc(Cl)c2)cc1 | inactive
COCCNC(=O)CN(C(=O)CCC(=O)Nc1nccs1)c1ccc2c(c1)OCO2 | inactive
CCOC(=O)c1cc(NC(=O)CN2CCCC2)cc(C(=O)OCC)c1 | inactive
O=C(Cn1cnc2c(cnn2-c2ccccc2)c1=O)OCc1ccccc1 | inactive
CN(C)S(=O)(=O)c1ccc(Cl)c(C(=O)OCC(=O)c2ccco2)c1 | inactive
COc1ccc(CN(C(=O)c2cccc(OC)c2)C2CCS(=O)(=O)C2)cc1 (configuration not stated) | inactive
CN(C(=O)CN1C(=O)S/C(=C\c2ccccc2F)C1=O)C1CCS(=O)(=O)C1 (configuration not stated) | inactive
COC(=O)c1nc(NC(=O)c2ccccc2)n[nH]1 | inactive
Cc1ccc(C)c(NC(=S)Nc2cccc3cnccc23)c1 | inactive
O=C(Nc1cc(Cl)ccc1-n1cncn1)c1cccs1 | inactive

SMILES | outcome
COc1ccc(C(C(=O)NC(C)(C)C)N(C(=O)CCC(=O)Nc2cc(C)on2)c2ccccc2F)cc1 (configuration not stated) | inactive
COc1cccc(/C=C2\N=C(SC)SC2=O)c1OC | inactive
Cc1c(C(=O)N2CCN(c3ccc(F)cc3)CC2)sc2ncnc(N3CCN(c4ccccn4)CC3)c12 | inactive
COC(=O)c1ccc(Cn2cnc3c(sc4nc(N5CCOCC5)c5c(c43)CCCC5)c2=O)o1 | inactive
CC(C)c1nc2oc3c(NCC4CCCO4)ncnc3c2c2c1COC(C)(C)C2 (configuration not stated) | inactive
CCO/C=C/C(=O)N(C)CCC#N | inactive
CCN(CC)C(=O)CSc1nc2ccccc2c(=O)n1CCC(=O)NCc1ccc(F)cc1 | inactive
COc1cc(NC(=O)CCn2c(=O)oc3ccccc32)cc(OC)c1OC | inactive
Cc1[nH][nH]c(=O)c1C(c1ccc(-c2ccc(F)cc2)o1)c1c(C)[nH][nH]c1=O | inactive
Cc1[nH][nH]c(=O)c1C(c1ccc(-c2cccc(C(=O)O)c2)o1)c1c(C)[nH][nH]c1=O | inactive
O=C(CC1SC2=NCCN2C1=O)Nc1ccccc1 (configuration not stated) | inactive
Cc1ccc(OCCCC(=O)Nc2ccccc2C(F)(F)F)cc1 | inactive
Cc1cccc(C)c1OCC(O)CNS(=O)(=O)c1ccccc1C(=O)N1CCCCC1 (configuration not stated) | inactive
Cc1ccc(-n2nc3c(=O)n(CC(=O)NCc4ccccc4)nc(C)c3c2C)cc1 | inactive
Fc1ccc(C2CCNCC2COc2ccc3c(c2)OCO3)cc1 (configuration not stated) | inactive
CN(C)Cc1cc(O)c(CN(C)C)cc1O | inactive
Cc1ccc(S(=O)(=O)N2CCOCC2)cc1NC(=O)CSc1ccccn1 | inactive
COc1cc2[nH]c(Cl)c([N+](=O)[O-])c2cc1OC | inactive
O=C(Nc1cccc(O)c1)c1ccc(Br)cc1 | inactive
COc1cc(/C=C/c2nc3ccccc3c(=O)[nH]2)cc(Cl)c1O | inactive
CC(=O)Nc1cccc(C(=O)OCc2ccccc2)c1 | inactive
Nc1nc(=S)c2ncn(C3OC(CO)C(O)C3O)c2[nH]1 (configuration not stated) | inactive
O=C(/C=C/c1ccc(-c2ccccc2)cc1)NCc1cccnc1 | inactive

SMILES | outcome
CC(C)(C)CC(=O)Nc1nnc(SCC(=O)NCc2cccs2)s1 | inactive
C=CCn1c(=NC(=O)c2ccc(S(=O)(=O)N3CCCC3)cc2)sc2cc(NC(C)=O)ccc21 | inactive
CC1(C)NC(=O)N(CCOCCOc2c(Cl)cc(Cl)cc2Cl)C1=O | inactive
COc1ccc(CC(=O)NC2CCCCCC2)c(OC)c1 | inactive
Cc1cc(-c2n[nH]c(=S)n2N=Cc2cccc(OCc3ccccc3)c2)n[nH]1 | inactive
CC(C)=NOCC(=O)Nn1c(COc2c(C)cccc2C)nc2ccccc2c1=O | inactive
COc1ccc2nc3cccc(OC)c3nc2c1 | inactive
C=CCOCC(O)Cn1c(N2CCCC2)nc2c1c(=O)n(C)c(=O)n2C (configuration not stated) | inactive
CSCCC(NC(=O)c1ccccc1Cl)C(=O)NCC(c1ccc(F)cc1)N1CCOCC1 (configuration not stated) | inactive
COc1cc(C(=O)NC(C)c2ccc3ccccc3c2)cc(Cl)c1O (configuration not stated) | inactive
COc1ccc(-c2nnc3n2N=C(C)CS3)cc1 | inactive
COc1cccc(-c2nn3c(-c4ccco4)nnc3s2)c1 | inactive
Cn1c(=O)[nH]c2nnc(-c3ccc(Cl)c(Cl)c3)nc2c1=O | inactive
CCOc1ccccc1NC(=O)C1CCCN1C(=O)c1cccs1 (configuration not stated) | inactive
CSc1nc(N)nc(N(C)C)n1 | inactive
O=C(COC(=O)c1ccccc1F)NC1CC1 | inactive
CCOc1ccc(C(CC(=O)O)NC(=O)C23CC4CC(CC(C4)C2)C3)cc1OC (configuration not stated) | inactive
Cc1nc([N+](=O)[O-])c(C(=O)OCc2ccccc2F)n1C | inactive
CNc1c(N)n(Cc2ccccc2)c(=O)[nH]c1=O | inactive
Cc1ccccc1CS(=O)(=O)CC(O)CN1CCCC1=O (configuration not stated) | inactive
CCc1ccc(NC(=O)c2cc(-c3ccc4c(c3)OCO4)on2)cc1 | inactive
Nc1c(C(=O)NCc2ccc(F)cc2)c2nc3ccccc3nc2n1CCCN1CCOCC1 | inactive
COc1ccc2c(c1)c1nc3ccccc3nc1n2CCn1c(=O)oc2ccccc21 | inactive

SMILES | outcome
CCc1ccc(N(CC(=O)NCc2ccc3c(c2)OCO3)C(=O)c2csnn2)cc1 | inactive
COc1ccc(C)cc1COC(=O)c1[nH]c(C)c(C(C)=O)c1C | inactive
COc1ccc(N(CC(=O)NCCSc2ccccn2)S(C)(=O)=O)cc1 | inactive
COc1ccc(CNC(=O)CCCn2nc(C)c([N+](=O)[O-])c2C)cc1OC | inactive
Cc1nc2cc(C(=O)NCc3cccnc3)ccc2n1-c1ccc(F)cc1F | inactive
Cc1ccc(C(=O)NCCn2c(N)c(C#N)c3nc4ccccc4nc32)cc1 | inactive
CCOC(=O)CNC(=O)N1CCC(CCC(=O)N(C)Cc2ccccc2)CC1 | inactive
CCCC(=O)Nc1ccc(C(=O)O)cc1NC(=O)CCC | inactive
O=C(O)c1ccc2cccnc2c1O | inactive
COc1cccc(NC(=O)c2ccc3c(c2)OCCO3)c1 | inactive
COc1ccc(-c2ncncc2-c2ccccc2)c(O)c1 | inactive
O=C1C=CC(=O)N1c1ccc(N2CCCCC2)cc1 | inactive
Cc1c([N+](=O)[O-])cc(N2C(=O)C=CC2=O)cc1[N+](=O)[O-] | inactive
CCOC(=S)SCC(=O)Nc1nc(C)c(C)s1 | inactive
O=C(Nc1nnc(SCc2cccc3ccccc23)s1)C1COc2ccccc2O1 (configuration not stated) | inactive
NC(=O)C1Cc2ccccc2CN1S(=O)(=O)c1ccc(Cl)s1 (configuration not stated) | inactive
COc1ccccc1N(C)S(=O)(=O)c1ccc(C(=O)NC2CCCCCC2)cc1 | inactive
COc1cc(OC)c(C(=O)OC(C)C(=O)NCc2ccc3c(c2)OCO3)cc1OC (configuration not stated) | inactive
C/C(=N\NC(=O)c1nnn(-c2nonc2N)c1C)c1ccc(-c2ccccc2)cc1 | inactive
CC(=O)c1c(C)[nH]c(C(=O)Nc2ccc(C)cc2Br)c1C | inactive

— PubChem BioAssay AID1053173 (Broad Institute, 2014)
